Source: PubChem BioAssay (National Center for Advancing Translational Sciences (NCATS))
Shown are actives, neighbours in structure and some others; about 9.2% of the full set was active somewhere.
SMN2 splice enh = SMN2 splice variant enhancement | HEK293 SMN2-luciferase splicing reporter, luminescence, 30-36 h | Potency, µM (series often up to 46.1 µM), for inactives: top-dose activity change, positive = activation, actives largely listed as activators | 210,000 tested, 2.8% active | AID 1458; also: % of control where 0% means no effect; nearly all actives have a fitted effect of over 55% in size
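HEK293 cells carry an SMN2 minigene-luciferase reporter in which exon 7 inclusion puts luciferase in frame. Cells were seeded at 2000 cells/well, attached for 10-12 hours, then exposed to compounds for 30-36 hours at 37C before ONE-Glo luminescence.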
FLuc modulator = firefly luciferase modulation, counter-screen for miR-21 project. AID 588342. purified FLuc, Km substrates, luminescence inhibition. P08659. Potency, µM (series often up to 57.5 µM), for the others: top-dose activity change, negative = inhibition, most hits filed as inhibitors. 360,000 tested, 6.9% active;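 also: plate controls were vehicle for no effect and reference inhibitor for full effect; nearly all actives have a fitted effect of over 55% in size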
Target sequence (P08659 whole entry, looked up): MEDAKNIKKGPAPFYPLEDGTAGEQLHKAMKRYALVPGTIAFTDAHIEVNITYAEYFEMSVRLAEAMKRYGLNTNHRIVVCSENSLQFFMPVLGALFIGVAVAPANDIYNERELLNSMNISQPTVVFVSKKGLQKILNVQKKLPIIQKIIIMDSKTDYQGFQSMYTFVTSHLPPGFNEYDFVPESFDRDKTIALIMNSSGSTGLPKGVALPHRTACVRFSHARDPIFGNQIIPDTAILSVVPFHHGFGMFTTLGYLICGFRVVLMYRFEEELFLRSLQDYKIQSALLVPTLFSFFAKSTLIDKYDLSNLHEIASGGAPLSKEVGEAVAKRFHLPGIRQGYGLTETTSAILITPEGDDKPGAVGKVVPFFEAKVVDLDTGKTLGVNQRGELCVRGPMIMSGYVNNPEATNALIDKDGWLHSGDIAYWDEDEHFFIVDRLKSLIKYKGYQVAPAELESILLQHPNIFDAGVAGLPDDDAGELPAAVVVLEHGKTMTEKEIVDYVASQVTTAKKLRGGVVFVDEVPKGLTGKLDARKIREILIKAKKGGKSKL
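Biochemical qHTS of compounds, final roughly 60 µM downward over six points, against 10 nM purified firefly luciferase using Km concentrations of substrates (10 uM D-luciferin, 10 uM ATP) in Tris acetate pH 7.5 buffer; luminescence output.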
ELG1 genotoxic = genotoxicity induction in ELG1-luciferase HEK293T cells; HEK293T ELG1-luciferase reporter, luminescence, 16 h; Potency, µM (doses to about 46 µM), without a hit: top-dose activity change, positive = activation, actives largely listed as activators; 330,000 tested, 1.3% active; AID 504466; also: % of control where 0% means no effect; nearly all actives have a fitted effect of over 60% in size
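HEK293T cells expressing luciferase-tagged ELG1 were treated with compound or DMSO for 16 hr at 37°C. Luciferase activity was then read after 30 min with ONE-Glo at room temperature; rising signal flags genetic stress.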
Rab9 promoter act = Rab9 promoter activation; Huh7 Rab9 promoter-luciferase reporter, luminescence, 24 h; Potency, µM (top dose mostly 9.22 µM), inactives show top-dose activation, negative = inhibition, actives largely listed as activators; 320,000 tested, 2.8% active; also: % of control where 0% means no effect; nearly all actives have a fitted effect of over 60% in size
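Huh7 reporter line, Rab9 promoter upstream of luciferase. Compound exposure 24 h at 37 °C in reduced-serum medium with 10% FBS. Read-out: luminescence.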
ELG1 repair inh = ELG1-dependent DNA repair inhibition. HEK293T ELG1-luciferase reporter, luminescence, 16 h; DNA damage induced by 5-fluorouridine. Potency, µM (top dose mostly 46.1 µM), for the others: top-dose activity change, negative = inhibition, usual class: inhibitors. 330,000 tested, 2.3% active; also: % is scaled to controls: 0 for no effect and ±100 for the full control effect; nearly all actives have a fitted effect of over 55% in size
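Step one: seed 2,000 cells per well. Step two: pin-transfer compound or DMSO alongside 5-fluorouridine. Step three: incubate 16 hr, 37 °C, 5% CO2. Step four: add ONE-Glo, wait 30 min, read luminescence.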
NPC1 prom act = NPC1 promoter activation; Huh7 NPC1 promoter luciferase reporter, 24 h; Potency, µM (titrated, usually from 9.22 µM), for inactives: at the highest dose activation, hits mostly activators; 320,000 tested, 2.4% active; AID 485313; also: % of control where 0% means no effect; nearly all actives have a fitted effect of over 60% in size
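In 1536-well qHTS, Huh7 cells harboring an NPC1 promoter–luciferase construct received compound for 24 h; activation was quantified by luminescence following luciferase reagent addition.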
Starred values were filed as active, the others as inactive; ? = inconclusive; / = no result shown; [ ] = remark or other dose. Calls follow the shape of the dose curve; as a rule, active = well fitted curve in the direction sought with a large enough effect; inconclusive = small, poorly fitted or top-dose-only effect, or another doubt; inactive = no such curve, though single readings can be large; an effect the other way counts as inactive or inconclusive. Potency is read from the fitted curve at half-maximal effect.

SMILES	SMN2 splice enh	FLuc modulator	ELG1 genotoxic	Rab9 promoter act	ELG1 repair inh	NPC1 prom act
O=C(CN1C(=O)S/C(=C\C=C\c2ccccc2)C1=O)Nc1ccc(C(=O)O)cc1	/	6.01µM*	7.8%	3.1%	0.9%	3.0%
Cc1cc(=O)[nH]c(N/N=C/c2ccc(-c3ccc(F)cc3)o2)n1	/	6.01µM*	9.5%	?	?	25.9%
Nc1c(Cl)ncnc1NCCO	/	1.2%	0.5%	8.0%	12.4%	-2.2%
COc1ccc(-c2nc3ccccc3nc2-c2ccccc2)cc1	/	5.2%	-5.5%	-21.0%	-18.6%	-5.0%
COc1ccc(Cl)cc1-c1nc(-c2ccc(NC(=O)c3cccs3)cc2)no1	2.6%	15.1µM*	14.3%	?	-1.7%	14.0%
O=C(CSc1ccc(-c2ccccn2)nn1)Nc1cccc(F)c1	/	13.5µM*	?	13.6%	29.7%	7.1%
S=c1nccc(-c2ccc3c(c2)CCO3)[nH]1	/	-17.2%	-3.2%	0.2%	?	23.3%
COc1ccc(NC(=O)CCNC(=O)c2ccco2)cc1Cl	/	-0.2%	2.9%	-6.4%	7.1%	-3.2%
c1ccc(Oc2ccc(-c3ccn[nH]3)cc2)cc1	/	10.7µM*	?	3.16µM*	?	?
Cc1cccc(-n2nnc(C(=O)N3CCc4ccccc4C3)c2N)c1	-13.2%	15.1µM*	1.6%	25.1%	?	22.9%
OC1CCC(NC(=S)Nc2ccc(SC(F)F)cc2)CC1 (stereo not drawn)	15.8µM*	21.3µM*	?	?	?	?
CSc1cccc(NC(=S)N2CCC(N(C)C3CCCCC3)CC2)c1	-34.0%	-1.1%	0.3%	-3.2%	14.1%	-8.0%
Cc1cc2ncc(-c3ccc(Cl)cc3)cn2n1	11.2µM*	2.69µM*	?	1.41µM*	?	3.55µM*
CC(=O)c1ccc(NC(=O)c2ccc(CNc3c(N4CCCC4)c(=O)c3=O)cc2)cc1	/	?	-0.6%	1.6%	-7.4%	-3.1%
O=c1c2sccc2nc(SCc2cc(=O)n3cc(Br)ccc3n2)n1Cc1ccccn1	?	-0.6%	?	4.47µM*	?	?
Cc1ccc(C)c2[nH]c(=O)c(CN(CC3CCCO3)C(=O)NC3CCCCC3)cc12 (stereo not drawn)	25.0%	-1.1%	-1.8%	-5.1%	8.2µM*	-3.9%
COc1ccc(/C=N/NC(=O)c2ccc(-c3ccccc3)cc2)cc1O	-5.9%	?	-3.3%	-5.1%	?	0.8%
O=C(O)c1ccccc1-c1ccccc1C(=O)Nc1ccc(F)cc1	/	0.0%	0.1%	-3.9%	8.1%	-1.3%
Cc1cc(C)n2nc(-c3ccco3)nc2n1	-10.2%	-3.7%	-16.4%	-1.7%	-8.2%	-2.0%
Cc1cccn2c(=O)c3cc(C#N)c(=NC(=O)c4ccncc4)n(CCCOC(C)C)c3nc12	-7.7%	3.6%	0.5%	-5.3%	11.6µM*	0.0%
Cc1ccc(NC(=O)CNCc2cccs2)c(Br)c1	/	26.9µM*	?	19.2%	?	29.9%
CN(C)/C=N/c1ncc(C(=O)c2ccc(Cl)cc2)s1	10.1%	?	16.4µM*	6.0%	?	28.0%
COc1ccccc1/C=C/C=N/NC(=O)c1ccncc1	9.4%	?	1.1%	-0.2%	3.9%	0.4%
Cc1ccc(-c2cc(C(=O)N3CCCc4ccccc43)c3ccccc3n2)cc1	-17.5%	3.38µM*	?	0.5%	?	9.0%
COC(=O)c1cc(-c2ccc(Cl)cc2)n[nH]1	/	?	7.1%	11.2%	?	-9.5%
SMILES	SMN2 splice enh	FLuc modulator	ELG1 genotoxic	Rab9 promoter act	ELG1 repair inh	NPC1 prom act
Cc1nc(C#N)c(N/N=C/c2cccc(Cl)c2)o1	11.2µM*	4.78µM*	?	?	?	?
COc1ccccc1NS(=O)(=O)c1cc(C(=O)N2CCCC2)ccc1F	/	2.4%	2.5%	-4.1%	-2.5%	3.7%
Cc1nn(-c2ccccc2)c2sc(-c3nnc(SCC(=O)O)o3)cc12	-16.7%	?	15.3%	?	-10.3%	1.8%
C/C(=N/NC(=O)c1ccc(Cl)s1)c1cccnc1	/	0.3%	11.0%	2.8%	5.7%	6.8%
O=C(OCC(=O)N1CCN(C(=O)COC(=O)c2ccc(O)cc2O)CC1)c1ccc(O)cc1O	/	-0.5%	4.4%	-0.4%	-8.1%	-1.9%
Clc1cccc(-c2nc3nc4ccccc4nc3n2Cc2ccccc2)c1	-12.2%	-4.7%	0.0%	-7.5%	?	-2.2%
CCOC(=O)c1cc(S(=O)(=O)N2CCN(c3ccccc3OC)CC2)[nH]n1	/	-17.1%	/	/	/	/
Cc1ccc2oc(C(=O)Nc3nnc(CC(C)C)s3)c(C)c2c1	/	-8.4%	?	19.5%	?	10.3%
CO/N=C/CC(=O)c1ccc(-c2ccccc2)cc1	12.1%	?	10.9%	12.4%	?	-4.2%
CN(NS(=O)(=O)c1ccc(Br)cc1)c1nc(C(F)(F)F)nc2ccccc12	-69.0%	?	-15.9%	2.0%	20.6µM*	-1.5%
O=C(CC1NCCN(Cc2ccccc2)C1=O)Nc1ccccc1 (stereo not drawn)	/	0.4%	-0.2%	-5.5%	10.7%	1.4%
CNC(=O)c1ccsc1NC(=O)C1CCCN1S(=O)(=O)c1cccs1 (stereo not drawn)	/	-2.1%	-0.7%	-3.8%	-5.3%	-0.6%
O=C(COC(=O)c1ccc(S(=O)(=O)N2CCOCC2)cc1)NCc1cccs1	-9.9%	-0.7%	-4.9%	-2.1%	-14.0%	0.3%
O=C(Cc1ccccc1[N+](=O)[O-])NCc1ccc(Cl)cc1	20µM*	16.9µM*	?	?	?	?
CCN(Cc1ccccc1)C(=O)c1ccc(C(=O)N(CC)Cc2ccccc2)cc1	/	8.0%	-4.5%	-6.6%	-2.8%	-11.1%
CC(C)C(=O)Nc1ccc(-c2csc(-c3ccccc3)n2)cc1	?	?	22.2%	?	?	2.24µM*
NS(=O)(=O)c1ccc(CNC(=O)c2cc(-c3ccccc3)nc3ccccc23)cc1	/	?	-7.2%	-1.1%	-6.6%	-3.9%
O=C(CSc1nnc(-c2ccccc2Br)o1)N1CCOCC1	/	19µM*	?	3.98µM*	?	2.82µM*
COc1ccc2nc(N3C(=O)/C(=C/c4ccc(Cl)cc4)NC3=S)sc2c1	-8.9%	16.9µM*	-7.1%	1.9%	13.6%	0.9%
Cc1cc(C(=O)N/N=C/c2ccc(OCc3ccccc3)cc2)c(C)o1	10.7%	?	-3.8%	6.8%	4.2%	-1.1%
CCN(CC)C(=O)CSc1nnc(SCc2ccc(Cl)cc2)s1	10.0%	19µM*	-7.0%	-6.5%	?	1.0%
